Experimental data reported in PubChem BioAssay (EPA / NIEHS).
Calls of active or inactive are those of the source. How the source made its calls: active means hit-call score of the fitted dose curve at least 0.9, where 1 is the maximum; inactive means score below 0.9.

How the values were obtained:
Settings in all cases: mRNA level, 48 h; actives raise or lower the signal
HGF (gene 3082) = test: LTEA_HepaRG_HGF: Life Technologies and Expression Analysis (LTEA) Assay for Hepatocyte Growth Facto (HGF) using HepaRG (AID 2283505)
Method in brief: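 HepaRG, 48 h dosing, 8-pt half-log series from 100 uM in 0.5% DMSO, duplicates. Readout: TaqMan qRT-PCR of HGF mRNA, housekeeping-normalized; bidirectional curve fit vs DMSO baseline.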

[1] = read-out: Insulin Like Growth Factor 1 (IGF1), IGF1 (gene 3479); test: LTEA_HepaRG_IGF1: Life Technologies and Expression Analysis (LTEA) Assay for Insulin Like Growth Factor 1 (IGF1) using HepaRG (AID 2283506)
Method in brief: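 Differentiated human HepaRG cells were dosed for 48 h in serum-free induction medium with 0.5% DMSO, eight half-log concentrations up to 100 uM, in duplicate. IGF1 mRNA was quantified by qRT-PCR normalized to ACTB, GAPDH, POLR2A; bidirectional fitting versus DMSO.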

[2] = read-out: Intercellular Adhesion Molecule 1 (ICAM1), ICAM1 (gene 3383); test: LTEA_HepaRG_ICAM1: Life Technologies and Expression Analysis (LTEA) Assay for Intercellular Adhesion Molecule 1 (ICAM1) using HepaRG (AID 2283507)
Method in brief: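 HepaRG, 48 h exposure, 8-pt half-log series from 100 uM, 0.5% DMSO vehicle, duplicates. Readout: TaqMan qRT-PCR mRNA, housekeeping-normalized (ACTB/GAPDH/POLR2A). Bidirectional curve fit vs DMSO baseline.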

[3] = read-out: Insulin-like growth factor-binding protein 1 (IGFBP1), IGFBP1 (gene 3484); test: LTEA_HepaRG_IGFBP1: Life Technologies and Expression Analysis (LTEA) Assay for Insulin-like growth factor-binding protein 1 (IGFBP1) using HepaRG (AID 2283508)
Method in brief: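 qRT-PCR mRNA read-out (TaqMan, Fluidigm array), normalised to three housekeeping genes; HepaRG cells, 48 h exposure, 8-pt half-log series from 100 uM, 0.5% DMSO vehicle; bidirectional curve fit vs DMSO baseline.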

[4] = read-out: Potassium channel subfamily K member 1 (KCNK1), KCNK1 (gene 3775); test: LTEA_HepaRG_KCNK1: Life Technologies and Expression Analysis (LTEA) Assay for Potassium channel subfamily K member 1 (KCNK1) using HepaRG (AID 2283511)
Method in brief: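 Differentiated human HepaRG cells in serum-free induction medium were exposed in duplicate for 48 h to 8 half-log concentrations up to 100 uM in 0.5% DMSO. KCNK1 mRNA was measured by TaqMan qRT-PCR, normalized to ACTB, GAPDH and POLR2A, and fitted bidirectionally versus DMSO.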

[5] = read-out: Keratin 19 (KRT19), KRT19 (gene 3880); test: LTEA_HepaRG_KRT19: Life Technologies and Expression Analysis (LTEA) Assay for Keratin 19 (KRT19) using HepaRG (AID 2283512)
Method in brief: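 HepaRG, 48 h chemical exposure, 8-pt half-log CRC from 100 uM, 0.5% DMSO vehicle, duplicates. Readout: TaqMan qRT-PCR of KRT19 mRNA, housekeeping-normalized (ACTB/GAPDH/POLR2A). Bidirectional fit vs DMSO baseline.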

[6] = read-out: JUN Transcription Factor, JUN (gene 3725); test: LTEA_HepaRG_JUN: Life Technologies and Expression Analysis (LTEA) Assay for JUN Transcription Factor using HepaRG (AID 2283513)
Method in brief: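 Differentiated HepaRG cells were exposed to chemicals for 48 h in serum-free induction medium, 8 concentrations from 100 uM in half-log steps, 0.5% DMSO vehicle, in duplicate. JUN mRNA was quantified by TaqMan qRT-PCR, normalized to ACTB, GAPDH, POLR2A.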

[7] = read-out: Lipase C (LIPC), LIPC (gene 3990); test: LTEA_HepaRG_LIPC: Life Technologies and Expression Analysis (LTEA) Assay for Lipase C (LIPC) using HepaRG (AID 2283514)
Method in brief: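 Differentiated human HepaRG cells in serum-free induction medium were exposed in duplicate for 48 h to eight concentrations (top 100 uM, half-log steps, 0.5% DMSO). LIPC mRNA was quantified by TaqMan qRT-PCR, normalized to ACTB, GAPDH and POLR2A, with bidirectional fitting versus DMSO.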

[8] = read-out: MicroRNA 122 (MIR122), gene 406906; test: LTEA_HepaRG_MIR122: Life Technologies and Expression Analysis (LTEA) Assay for MicroRNA 122 (MIR122) using HepaRG (AID 2283516); further: the transcript read is the microRNA miR-122
Method in brief: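 Differentiated human HepaRG cells were exposed 48 h in serum-free induction medium to eight half-log concentrations (top 100 uM, 0.5% DMSO). Transcript level was measured by TaqMan qRT-PCR, normalized to ACTB, GAPDH and POLR2A, and fitted bidirectionally versus DMSO.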

[9] = read-out: matrix metalloproteinase-10 (MMP10), MMP10 (gene 4319); test: LTEA_HepaRG_MMP10: Life Technologies and Expression Analysis (LTEA) Assay for matrix metalloproteinase-10 (MMP10) using HepaRG (AID 2283517)
Method in brief: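 HepaRG, collagen I, ~100,000 cells/well; serum-free induction medium; 48 h exposure, duplicate, 8-pt half-log to 100 uM, 0.5% DMSO. Readout: TaqMan qRT-PCR, normalized to ACTB/GAPDH/POLR2A; bidirectional fit vs DMSO.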

MYC, MYC (gene 4609) = test: LTEA_HepaRG_MYC: Life Technologies and Expression Analysis (LTEA) Assay for MYC using HepaRG (AID 2283518)
Method in brief: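 qRT-PCR read-out of MYC transcript (Fluidigm TaqMan, housekeeping-normalized) after 48 h chemical exposure of HepaRG cells; eight concentrations, top 100 uM, half-log steps. Bidirectional curve fitting against 0.5% DMSO vehicle baseline.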

[10] = read-out: matrix metalloproteinase-3 (MMP3), MMP3 (gene 4314); test: LTEA_HepaRG_MMP3: Life Technologies and Expression Analysis (LTEA) Assay for matrix metalloproteinase-3 (MMP3) using HepaRG (AID 2283519)
Method in brief: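 Differentiated human HepaRG cells, plated 48 h on collagen I, were exposed in duplicate for 48 h in serum-free induction medium to eight half-log concentrations up to 100 uM in 0.5% DMSO. MMP3 mRNA was quantified by TaqMan qRT-PCR, normalised to ACTB, GAPDH and POLR2A.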

[11] = read-out: Paternally Expressed 10 (PEG10), PEG10 (gene 23089); test: LTEA_HepaRG_PEG10: Life Technologies and Expression Analysis (LTEA) Assay for Paternally Expressed 10 (PEG10) using HepaRG (AID 2283520)
Method in brief: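 Differentiated HepaRG cells, plated 48 h then switched to serum-free induction medium, were exposed in duplicate for 48 h to eight half-log concentrations topping at 100 uM in 0.5% DMSO. PEG10 mRNA was quantified by TaqMan qRT-PCR, normalised to ACTB, GAPDH and POLR2A.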

[12] = read-out: Nuclear factor NF-kappa-B p105 subunit (Homo sapiens) (UniProt P19838); test: LTEA_HepaRG_NFKB1: Life Technologies and Expression Analysis (LTEA) Assay for Nuclear Factor Kappa B Subunit 1 (NFKB1) using HepaRG (AID 2283521);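 further: TaqMan qRT-PCR transcript normalised to ACTB GAPDH and POLR2A housekeeping genes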
Method in brief: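 Differentiated human HepaRG cells were exposed for 48 h in serum-free induction medium to eight concentrations (top 100 uM, half-log steps, 0.5% DMSO), in duplicate. NFKB1 mRNA was measured by TaqMan qRT-PCR, normalized to ACTB/GAPDH/POLR2A, and fitted bidirectionally against DMSO.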

[13] = read-out: Protein phosphatase 2A (PPP2R4), PTPA (gene 5524); test: LTEA_HepaRG_PPP2R4: Life Technologies and Expression Analysis (LTEA) Assay for Protein phosphatase 2A (PPP2R4) using HepaRG (AID 2283522)
Method in brief: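 Differentiated HepaRG cells in serum-free induction medium were exposed in duplicate for 48 h to eight concentrations, top 100 uM with half-log dilutions, in 0.5% DMSO. PPP2R4 mRNA was quantified by TaqMan qRT-PCR, normalized to ACTB, GAPDH and POLR2A.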

[14] = read-out: Phosphatase and tensin (PTEN), PTEN (gene 5728); test: LTEA_HepaRG_PTEN: Life Technologies and Expression Analysis (LTEA) Assay for Phosphatase and tensin (PTEN) using HepaRG (AID 2283523)
Method in brief: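 Differentiated human HepaRG cells, plated 48 h then switched to serum-free induction medium, were exposed in duplicate for 48 h to eight half-log concentrations up to 100 uM in 0.5% DMSO. PTEN mRNA measured by TaqMan qRT-PCR, normalized to ACTB/GAPDH/POLR2A, bidirectional fit versus DMSO.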

[15] = read-out: solute carrier (SLC22A1), SLC22A1 (gene 6580); test: LTEA_HepaRG_SLC22A1: Life Technologies and Expression Analysis (LTEA) Assay for solute carrier (SLC22A1) using HepaRG (AID 2283524)
Method in brief: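 Human HepaRG cells were plated 48 h, switched to serum-free induction medium, then exposed in duplicate for 48 h to 8-point half-log series from 100 uM in 0.5% DMSO. SLC22A1 mRNA measured by qRT-PCR, normalized to ACTB/GAPDH/POLR2A, fitted bidirectionally versus DMSO.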

[16] = read-out: Lipoprotein lipase (LPL), LPL (gene 4023); test: LTEA_HepaRG_LPL: Life Technologies and Expression Analysis (LTEA) Assay for Lipoprotein lipase (LPL) using HepaRG (AID 2283515)
Method in brief: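 Differentiated human HepaRG cells in serum-free induction medium were exposed in duplicate for 48 h to eight half-log concentrations (top 100 uM) in 0.5% DMSO. LPL mRNA was quantified by TaqMan qRT-PCR, normalized to ACTB, GAPDH and POLR2A.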

[17] = read-out: Interleukin 6 (IL6), IL6 (gene 3569); test: LTEA_HepaRG_IL6: Life Technologies and Expression Analysis (LTEA) Assay for Interleukin 6 (IL6) using HepaRG (AID 2283509)
Method in brief: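 Differentiated human HepaRG cells, plated 48 h then switched to serum-free induction medium, were exposed in duplicate for 48 h to eight half-log concentrations up to 100 uM in 0.5% DMSO. IL6 mRNA measured by qRT-PCR, normalized to ACTB/GAPDH/POLR2A.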

[18] = read-out: Interleukin 6 Receptor (IL6R), IL6R (gene 3570); test: LTEA_HepaRG_IL6R: Life Technologies and Expression Analysis (LTEA) Assay for Interleukin 6 Receptor (IL6R) using HepaRG (AID 2283510)
Method in brief: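 Differentiated human HepaRG cells, plated 48 h then switched to serum-free induction medium, were dosed in duplicate for 48 h at eight half-log concentrations up to 100 uM in 0.5% DMSO. IL6R mRNA quantified by qRT-PCR, normalized to ACTB/GAPDH/POLR2A; bidirectional fit versus DMSO.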

Measured: AC50

Sequence of Nuclear factor NF-kappa-B p105 subunit (Homo sapiens) (P19838 whole entry, looked up): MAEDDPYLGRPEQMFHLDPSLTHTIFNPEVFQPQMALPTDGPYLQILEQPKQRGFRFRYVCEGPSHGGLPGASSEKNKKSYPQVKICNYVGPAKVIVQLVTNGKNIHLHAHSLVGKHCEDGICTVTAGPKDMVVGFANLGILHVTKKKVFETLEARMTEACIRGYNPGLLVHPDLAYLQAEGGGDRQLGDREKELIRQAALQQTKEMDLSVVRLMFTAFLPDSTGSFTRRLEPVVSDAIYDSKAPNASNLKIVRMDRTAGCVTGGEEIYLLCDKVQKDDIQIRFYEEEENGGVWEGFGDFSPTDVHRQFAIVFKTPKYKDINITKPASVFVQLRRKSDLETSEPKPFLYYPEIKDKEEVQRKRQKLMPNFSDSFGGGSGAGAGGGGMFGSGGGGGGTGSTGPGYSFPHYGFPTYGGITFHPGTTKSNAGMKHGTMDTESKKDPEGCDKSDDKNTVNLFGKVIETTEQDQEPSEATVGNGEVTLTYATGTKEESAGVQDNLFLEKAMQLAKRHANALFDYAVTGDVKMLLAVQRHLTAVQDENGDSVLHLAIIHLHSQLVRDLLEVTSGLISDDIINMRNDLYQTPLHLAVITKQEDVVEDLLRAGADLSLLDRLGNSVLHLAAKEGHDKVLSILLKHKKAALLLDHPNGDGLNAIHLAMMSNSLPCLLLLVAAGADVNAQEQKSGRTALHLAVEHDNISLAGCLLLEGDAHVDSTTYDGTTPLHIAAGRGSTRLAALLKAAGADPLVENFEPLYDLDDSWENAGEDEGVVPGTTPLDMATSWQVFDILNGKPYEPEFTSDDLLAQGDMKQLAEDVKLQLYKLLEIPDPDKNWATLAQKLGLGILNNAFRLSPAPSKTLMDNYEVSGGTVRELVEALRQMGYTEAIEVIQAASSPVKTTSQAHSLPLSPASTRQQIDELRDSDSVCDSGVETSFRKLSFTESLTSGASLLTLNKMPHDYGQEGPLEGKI

CC[C@H]1CC[C@H](NCc2cc3c(cc2OC)[C@H]2C[C@H]2C(=O)N3C)[C@H](c2ccccc2)N1
not listed: [16] | [17] | [18]
inactive: all other assays above

CC1=CC(=O)CC(C)(C)C1
not listed: [10] | [12] | [17] | [18]
inactive: all other assays above

CC/C(=C\C(=N/O)C(N)=O)C(C)[N+](=O)[O-] (stereo unspecified)
not listed: HGF (gene 3082) | [10] | [12] | [16]
inactive: all other assays above

COc1ccc2sc(C(=O)Nc3nnn[nH]3)c(OC(C)C)c2c1
active: [3] 23.6 µM | [4] 28.1 µM | [16] 12.7 µM | [8] 80.2 µM | MYC, MYC (gene 4609) 38 µM | [10] 27.1 µM | [11] 35.8 µM | [15] 97.4 µM
not listed: [12] | [17] | [18]
inactive: all other assays above
